In all, about 58,000 sequences went through this assay and about 3,600 (6.2%) were called active. No stated cut-off is given here; in the data, active = GI50 up to about 1.1 µM and inactive = higher. These entries were drawn from the full list. Results with a measured potency or affinity are listed apart.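 48-hour exposure; five concentrations; linearly interpolated endpoints. Abbreviation: GI50, concentration required for 50% inhibition of growth.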

Eleven substances from ChEMBL document CHEMBL1201862, “PubChem BioAssay data set” (2004) can be followed below.

The test concerns OVCAR-8. As to the kind of experiment: NCI tumour cell line growth inhibition, 48 h.
Turning to “[Bis(aminomethyl)dimethylsilane]tetrachloroplatinum(IV), CHEMBL2146190”, the GI50 stood at 12 µM.

“mu-(1,7-nanodiamine-N,N')bis-(cis-aminedichloroplatimum (II)), CHEMBL2146215”: the GI50 came to 52.6 µM.

CISPLATIN, CHEMBL11359 came in with a GI50 of 4.52 µM.

As to “[Bis(aminomethyl)diethylsilane]tetrachloroplatinum(IV), CHEMBL2146203”, the GI50 worked out at 3.53 µM.

In turn, “[Bis(aminomethyl)ethylmethylsilane]tetrachloroplatinum(IV), CHEMBL2146192” came in with a GI50 of 3.7 µM.

With “[Bis(aminomethyl)tetramethylenesilane]tetrachloropaltinum(IV), CHEMBL2146189”, the GI50 turned out to be 6.01 µM.

“cis-Bis[[(trimethylsilyl)methyl]amino]tetrachloroplatinum(IV), CHEMBL2146191” registered a GI50 of 2.44 µM.

“[Bis(aminomethyl)dimethylsilane]dichloroplatinum (II), CHEMBL2146201” had a GI50 of 29.8 µM.

In turn, “[Bis(aminomethyl)pentamethylenesilane]tetrachloropaltinum(IV), CHEMBL2146204” gave a GI50 of 2.17 µM.

“[Bis(aminomethyl)tetramethylenesilane]dichloropaltinum(II), CHEMBL2146205”: the GI50 was found to be 17 µM.

Regarding “[Bis(aminomethyl)pentamethylenesilane]dichloropaltinum(II), CHEMBL2146202”, the GI50 was 2.05 µM.
